Source: PubChem BioAssay
Calls of active or inactive are those of the source. The rule behind the calls is not given here.

The compounds below were run against Pantothenate synthetase (Mycobacterium tuberculosis (strain ATCC 25618 / H37Rv)) (UniProt P9WIL5) (assay: Coupled enzyme confirmation of inhibitors against recombinant Mtb PanC (AID 375;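 note: 0% = full reaction with vehicle and 100% = no enzyme background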)). Conditions: coupled enzyme assay; at 10 µM, hits give high values.
Chain of Pantothenate synthetase (Mycobacterium tuberculosis (strain ATCC 25618 / H37Rv)) (P9WIL5 whole entry, looked up): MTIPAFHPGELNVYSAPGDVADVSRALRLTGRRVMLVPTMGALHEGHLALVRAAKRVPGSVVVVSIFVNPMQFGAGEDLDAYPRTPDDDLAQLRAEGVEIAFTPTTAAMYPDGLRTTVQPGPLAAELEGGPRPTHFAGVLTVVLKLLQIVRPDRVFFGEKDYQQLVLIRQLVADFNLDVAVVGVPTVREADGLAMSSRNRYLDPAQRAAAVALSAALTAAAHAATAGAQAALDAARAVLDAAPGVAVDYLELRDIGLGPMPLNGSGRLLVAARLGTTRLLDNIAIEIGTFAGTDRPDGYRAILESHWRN

Which inhibition does the source give for `CC(=O)Nc1nc(C)c(-c2csc(Nc3ccc(O)cc3)n2)s1` here?
The inhibition was 0% (inactive).

With `CCOC(=O)c1nnn(-c2nonc2NC(C)=O)c1C` as the compound, how does the inhibition read?
The inhibition was 8% (inactive).

`O=C(CSc1nc2ccccc2c(=O)n1Cc1ccco1)NCc1ccccc1` was tested. Which inhibition did it give?
Its inhibition is 2% (inactive).

`CN(C)c1ccc(C2C3=C(CCCC3=O)OC3=C2C(=O)CCC3)cc1` was tested. Which inhibition did it give?
The inhibition was 0% (inactive).

Which inhibition does the source give for `O=C(Nc1ccncc1)C1CCCN(S(=O)(=O)c2cccc3cccnc23)C1` (stereo not given) here?
Its inhibition is 0% (inactive).

Which inhibition does the source give for `FC(F)(F)C(F)(F)C(F)(F)c1nnc2ccc(N3CCOCC3)nn12` here?
Its inhibition is 3% (inactive).

With `CCCNS(=O)(=O)c1ccc(OCC(=O)NCc2ccc3c(c2)OCO3)cc1` as the compound, how does the inhibition read?
Its inhibition is 2% (inactive).

With `Cc1c(NC(=O)CSc2nnc3sc4ccccc4n23)c(=O)n(-c2ccccc2)n1C` as the compound, how does the inhibition read?
Its inhibition is 0% (inactive).

`O=C(COc1ccccc1)N1CCN(C(=O)c2cccc(F)c2)CC1` was tested. Which inhibition did it give?
The inhibition was 1% (inactive).

For `O=C(Nc1ccc(N2CCCC2)cc1)c1cccc(F)c1`, which inhibition is on record?
Its inhibition is 4% (inactive).

With `CCc1cc2c(=O)c(-c3cscn3)coc2cc1O` as the compound, how does the inhibition read?
The inhibition was 0% (inactive).

`CN1CC=C2C(C#N)=C(N)C(C#N)(C#N)C(Cc3ccccc3)C2C1` (stereo not given) was tested. Which inhibition did it give?
The inhibition was 0% (inactive).

For `CCOC(=O)C1CCN(C(=O)CSc2n[nH]c(=O)[nH]c2=O)CC1`, which inhibition is on record?
The inhibition was 0% (inactive).

Which inhibition does the source give for `COC(=O)c1ccc(CNC(=O)CSc2nc3sc(C)c(C)c3c(=O)n2C)o1` here?
Its inhibition is 0% (inactive).

For `CCn1c(SCC(=O)NC)nnc1C(C)C`, which inhibition is on record?
Its inhibition is 2% (inactive).

Which inhibition does the source give for `CCN(Cc1cc2ccccc2[nH]c1=O)S(=O)(=O)c1ccccc1` here?
The inhibition was 0% (inactive).

For `COc1cc(/C=C/C(=O)CC(=O)/C=C/c2ccc(O)c(OC)c2)ccc1O`, which inhibition is on record?
The inhibition was 10% (inactive).

`CCCn1c(=O)c2ccccc2n2c(SCCOc3ccccc3F)nnc12` was tested. Which inhibition did it give?
The inhibition was 0% (inactive).

Which inhibition does the source give for `Cc1cc(C(=O)Nc2c(F)cc(F)cc2Br)no1` here?
The inhibition was 0% (inactive).

Which inhibition does the source give for `Cc1ccc(S(=O)(=O)N2CCN(C(=O)CSc3nc4ccccc4c(=O)[nH]3)CC2)c(C)c1` here?
Its inhibition is 2% (inactive).

Which inhibition does the source give for `COc1ccc(OC)c(NC(=O)Cc2coc3ccc(C)cc23)c1` here?
The inhibition was 6% (inactive).

How did the inhibition turn out when `CC(C)N(C(=O)CSc1nnc(NC(=O)C2CCC2)s1)C(C)C` was run?
Its inhibition is 0% (inactive).

How did the inhibition turn out when `CCOc1ccc(-c2cc(CCCC(=O)N3CCN(c4ccc(OC)cc4)CC3)no2)cc1` was run?
The inhibition was 0% (inactive).

`COc1ccccc1NC(=O)NC(N)=O` was tested. Which inhibition did it give?
The inhibition was 0% (inactive).

`COC(=O)c1ccc(-c2ccc(CNCC(O)c3ccccc3)o2)cc1` (stereo not given) was tested. Which inhibition did it give?
Its inhibition is 1% (inactive).

For `CC(=O)Nc1cc(N2C(=O)CCC2=O)ccc1Cl`, which inhibition is on record?
Its inhibition is 0% (inactive).

For `CCn1c(=O)c(C(=O)NCc2ccc(OC)cc2)c(O)c2ccccc21`, which inhibition is on record?
The inhibition was 3% (inactive).

With `CCOc1ccc(C(CC(=O)O)NC(=O)c2ccco2)cc1OC` (stereo not given) as the compound, how does the inhibition read?
Its inhibition is 2% (inactive).

For `CCOC(=O)C1=C(c2ccccc2)N2CCS(=O)(=O)N=C2S1`, which inhibition is on record?
The inhibition was 0% (inactive).

With `C[C@H](NC(=O)NCc1cccs1)C(=O)O` as the compound, how does the inhibition read?
The inhibition was 0% (inactive).

With `CCOc1ccc(Oc2nc(Nc3ccc(C)cc3)nc(N(C)C)n2)nn1` as the compound, how does the inhibition read?
The inhibition was 0% (inactive).

For `CN(Cc1ccccc1)S(=O)(=O)c1ccc(S(=O)(=O)N2CCN(CCC#N)CC2)cc1`, which inhibition is on record?
The inhibition was 0% (inactive).

`CCN(c1ccc(OC)cc1)S(=O)(=O)c1ccc2c(c1)CCN2C(=O)CCC(=O)O` was tested. Which inhibition did it give?
The inhibition was 0% (inactive).

How did the inhibition turn out when `COc1cc(NS(=O)(=O)c2ccc(N)cc2)nc(OC)n1` was run?
Its inhibition is 0% (inactive).

Which inhibition does the source give for `CC12COC3(C(=O)Nc4ccc(Cl)cn4)CC1CCC32C` (stereo not given) here?
The inhibition was 0% (inactive).

With `Cc1ccc(S(=O)(=O)N(C)CC(=O)NC2CC(C)(C)NC(C)(C)C2)cc1` as the compound, how does the inhibition read?
The inhibition was 0% (inactive).

How did the inhibition turn out when `COCCOC(=O)C1=C(N)OC2=C(C(=O)CC(C)(C)C2)C1c1cccnc1` (stereo not given) was run?
Its inhibition is 0% (inactive).

`CCOC(=O)CCC(=O)O[C@H]1[C@H](O[C@@H]2[C@@H](C)[C@H](O[C@H]3C[C@@](C)(OC)[C@@H](O)[C@H](C)O3)[C@@H](C)C(=O)O[C@H](CC)[C@@](C)(O)[C@H](O)[C@@H](C)C(=O)[C@H](C)C[C@@]2(C)O)O[C@H](C)C[C@@H]1N(C)C` was tested. Which inhibition did it give?
The inhibition was 0% (inactive).

Which inhibition does the source give for `COc1ccc(-c2[nH]c(-c3cccc(OC)c3)nc2SCC(=O)NCc2ccco2)cc1` here?
The inhibition was 1% (inactive).

How did the inhibition turn out when `CCOC(=O)CSc1nnc(-c2ccccc2OC)o1` was run?
The inhibition was 0% (inactive).
